Bioassay records (PubChem)
Sampled rows, rich in hits. Any-hit rate of the full collection: about 3.4%.
GBA activity: human lysosomal glucosylceramidase modulation; 48,000 tested, 1.1% active; P04062; purified enzyme, resorufin glucoside fluorescence (screen aimed at inhibitors), 20 min; Potency, µM; in the data active = potency below about 15 µM; inconclusive = mostly about 16 µM to 33 µM;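 also: the screen sought inhibitors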
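Compounds titrated against 0.2 nM normal enzyme, 30 uM resorufin beta-D-glucopyranoside substrate, citrate/phosphate buffer with taurocholate and tween-20, pH 5.9. Reaction ran 20 min at room temperature; fluorescence (Ex 548/Em 600) gave AC50.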
PK Bst: pyruvate kinase (B. stearothermophilus) modulation; 51,000 tested, 1.2% active; purified pyruvate kinase, luminescence ATP production; ribose 5-phosphate activator present at AC10; Potency, µM; in the data active = potency below about 11 µM; inconclusive = mostly about 12 µM to 25 µM;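 the screen sought inhibitors and activators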;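 also: scaled between full activation by ribose 5 phosphate and full inhibition by luteolin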
FLuc inh: inhibitors of firefly luciferase; P08659; purified firefly luciferase, luminescence, 8 min; Potency, µM (titrated, usually from 57.1 µM), without a hit: at the top dose activity change, negative = inhibition, hits mostly inhibitors; 72,000 tested, 2.2% active; active = well fitted inhibition curve with a large enough effect; inconclusive = small, poorly fitted or top-dose-only effect; also: % is scaled to controls: 0 for no effect and ±100 for the full control effect; nearly all actives have a fitted effect of over 40% in size
Target sequence (P08659 whole entry, looked up): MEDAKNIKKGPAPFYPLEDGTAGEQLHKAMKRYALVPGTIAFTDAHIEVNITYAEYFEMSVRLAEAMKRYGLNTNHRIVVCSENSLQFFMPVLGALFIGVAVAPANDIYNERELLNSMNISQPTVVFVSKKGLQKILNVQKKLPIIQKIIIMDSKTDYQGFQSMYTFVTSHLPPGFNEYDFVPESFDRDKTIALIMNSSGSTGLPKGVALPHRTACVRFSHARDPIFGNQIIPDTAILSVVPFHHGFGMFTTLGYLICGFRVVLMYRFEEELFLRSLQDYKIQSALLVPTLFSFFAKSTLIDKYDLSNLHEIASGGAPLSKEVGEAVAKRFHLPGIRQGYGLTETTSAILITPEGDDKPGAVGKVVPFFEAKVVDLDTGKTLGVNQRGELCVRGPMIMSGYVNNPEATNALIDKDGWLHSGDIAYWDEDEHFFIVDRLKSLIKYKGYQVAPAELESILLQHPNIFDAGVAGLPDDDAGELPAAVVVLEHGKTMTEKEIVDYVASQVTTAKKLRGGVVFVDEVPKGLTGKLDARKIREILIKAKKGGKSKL
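Here, luciferase activity is measured as luminescence following an 8 min room-temperature reaction at 10 uM ATP, pH 7.2. Every library sample is titrated.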
* marks the source's active call; other numbers are inactive results; i = inactive; ? = inconclusive; . = not tested or not shown; [ ] = another dose, or the depositor's remark. Potency is read from the fitted curve at half-maximal effect.

SMILES | GBA activity | PK Bst | FLuc inh
CC[C@](N)(CCC(=O)O)C(=O)O | . | . | 1.1%
COc1ccc(C(=O)Nc2cc(C)on2)cc1 | . | . | 10µM*
S=C(S)NCCCn1ccnc1 | . | . | 0.3%[11.4 µM]
N#C/C(=C\c1c[nH]c2ccccc12)C(=O)c1ccc(O)c(O)c1 | . | . | -2.3%
CN(Cc1ccco1)c1ncncc1-c1ccccc1C(F)(F)F | . | . | -0.5%[2.29 µM]
COc1ncc2nc(C)c(=O)n(-c3ccccc3)c2n1 | . | . | 2.0%[11.4 µM]
O=C(Nc1cccc(F)c1)N1CCCC2(CCN(C(=O)c3cnccn3)CC2)C1 | . | . | 1.2%[11.4 µM]
O=C1C2C(C(=O)N1c1ccncc1)C1C=CC2C12CC2 (configuration not stated) | >76.9 | >57 | -4.8%
COC(=O)[C@H](CCSC)NC(=O)C/C=C\[C@@H](C)[C@@H](CO)OC | . | . | 1.2%[11.4 µM]
Nc1ccc2oc(-c3cccs3)nc2c1 | >76.9 | i | ?
O=C(CSc1nc2c(cnn2-c2ccc(F)cc2)c(=O)[nH]1)N1CCCc2ccccc21 | . | >57 | 3.6%
CCCCOc1ccc(-c2c(C#N)c(N)nc(SCC(N)=O)c2C#N)cc1 | 8.78* | >57 | 0.8%
CCc1ccc(-c2cn(-c3nc(C)cc(C)n3)c(=N)o2)cc1 | i | . | 15.8µM*
COc1ccc(-c2nc3cnc(OC)nc3n(-c3ccccc3)c2=O)cc1 | . | . | 1.8%[11.4 µM]
O=C(Oc1cccc2cccnc12)c1ccc(Br)o1 | >76.9 | i | -0.8%
CCOC(=O)c1sc2nc3c(cc2c1N)COC(C)(C)C3 | >76.9 | i | 20µM*
O=C(O)CN(CCN(CC(=O)O)CC(=O)O)CC(=O)O.[Cu] | . | . | -0.1%[11.4 µM]
CC(=O)O[C@H]1C(=O)[C@@]2(C)[C@H]([C@H](OC(=O)c3ccccc3)[C@]3(O)C[C@H](OC(=O)[C@H](O)[C@@H](NC(=O)c4ccccc4)c4ccccc4)C(C)=C1C3(C)C)[C@]1(OC(C)=O)CO[C@@H]1C[C@@H]2O | . | . | 15.8µM*
Cn1ccnc1C[C@@](C)(O)c1ccccc1 | . | . | 0.6%[11.4 µM]
O=C1[C@H]2[C@H]3[C@H](O)[C@H](O)C/C(=N/OCc4ccccc4)[C@@H]3CC[C@@H]2C(=O)N1C[C@@H]1CCCO1 | . | . | 2.2%[11.4 µM]
COc1ccc(-c2cn3cc(Cl)ccc3n2)cc1OC | 2.83* | i | ?
CN(C)c1ccc(NC(=S)c2ccccn2)cc1 | . | . | 0.794µM*
N#CC1=C(N)N(c2ccccc2C#N)C2=C(C(=O)CCC2)C1c1ccsc1 (configuration not stated) | >76.9 | >57 | -1.0%
O=C(Nc1ccc2oc(-c3cccnc3)nc2c1)c1cccnc1 | >76.9 | >57 | 6.6%
COc1ccc(NC(=O)c2ccc(S(=O)(=O)N(C)C)cc2)cc1OC | >76.9 | >57 | -3.1%
SMILES | GBA activity | PK Bst | FLuc inh
O=C(N/N=C1/C[C@@H](O)[C@@H](O)[C@@H]2[C@@H]3C(=O)N(C[C@@H]4CCCO4)C(=O)[C@H]3CC[C@@H]12)OCc1ccccc1 | . | . | 0.1%[11.4 µM]
COc1ccccc1-n1cc(C(=O)NCC(=O)N2CCN(c3ccccc3)CC2)c2ccccc2c1=O | >76.9 | 3.65* | 2µM*
Cc1cc(N2CCN(C)CC2)nc2ccc(NC(=O)CCC(=O)NCCC3=CCCCC3)cc12 | ? | >57 | 2.1%
N#Cc1c(/N=C/N2CCOCC2)sc2c1CCCCC2 | . | . | 12.6µM*
COCCn1c(=O)c(-c2ccc(F)cc2)nc2cnc(N(C)C)nc21 | . | . | -0.5%[11.4 µM]
CC1CC2(CC(C)(C(=O)CSc3nc4ccccc4s3)OC2=O)C(=O)O1 (configuration not stated) | . | i | 0.9%
Oc1ccc(-c2[nH]ncc2-c2cccc3cccnc23)c(O)c1 | >76.9 | 5.88* | -0.7%
O=C1[C@H]2[C@H]3[C@H](O)[C@H](O)C/C(=N/OC[C@@H](O)COCc4ccco4)[C@@H]3CC[C@@H]2C(=O)N1C1CCCCC1 | . | . | 1.8%[11.4 µM]
N[C@H](C(=O)O)[C@@H]1C[C@@H]1C(=O)O | . | . | 1.2%
Cc1ccc(-c2nc3cc(C)ccc3o2)cc1 | . | . | 0.398µM*
COc1ccc2[nH]cc(CCNc3ccnc(-c4ccc(N(C)C)cc4)n3)c2c1 | . | . | -1.6%[2.29 µM]
CO[C@H]1COC(=O)C/C=C\[C@H](C)[C@@H](OC)COC(=O)[C@@H](C)NC(=O)C/C=C\[C@@H]1C | . | . | 1.8%[11.4 µM]
Clc1ccc(OCc2nnc(-c3ccccc3Br)o2)cc1 | >76.9 | >57 | 2.0%
CC(C)=CCC/C(C)=C/CO/N=C1/C[C@@H](O)[C@@H](O)[C@@H]2[C@@H]3C(=O)N(Cc4ccc5c(c4)OCO5)C(=O)[C@H]3CC[C@@H]12 | . | . | -0.5%[11.4 µM]
COc1ccc2nc(NC(=O)c3ccoc3C)sc2c1 | >76.9 | i | 3.16µM*
CCCOC(=O)Nc1ccc(N2CCCCC2)cc1 | >76.9 | i | 12.6µM*
c1ccc(-c2ccc(-c3ccccn3)nn2)nc1 | >76.9 | i | 12.6µM*
O=C(O)c1cc(NCc2ccccc2C(F)(F)F)ccc1N1CCOCC1 | 12.6* | >57 | -0.1%
CSC(=NC1CCCCC1)NS(=O)(=O)c1ccccc1 | ? | >57 | 1.0%
CC(C)CC(=O)Nc1cccc(-c2cn3ccsc3n2)c1 | . | i | 15.8µM*
O=C(Nc1cccnc1)c1cccc(NC(=O)c2ccco2)c1 | . | . | -22.6%
Clc1ccc(Cn2ncc3c(NCc4ccco4)ncnc32)c(Cl)c1 | i | >57 | 1.5%
O=C(Nc1cccc2cccnc12)c1ccc(Br)o1 | ? | >57 | -11.3%
CN(C)c1oc(COc2ccc(F)cc2)nc1C#N | >76.9 | >57 | -0.5%
O=C(c1csnn1)N1CCC2(CCCN(c3ccccn3)C2)CC1 | . | . | 1.1%[11.4 µM]
SMILES | GBA activity | PK Bst | FLuc inh
CCCCn1nc(NC(=O)c2cccs2)c2cc3cc(OC)ccc3nc21 | i | . | ?
CC(C)NC(=O)c1ccccc1-c1nc(-c2ccccc2Cl)no1 | >76.9 | . | ?
C[C@@H]1O[C@@H](OC[C@@H]2O[C@@H](Oc3c(-c4ccc(O)c(O)c4)oc4cc(O)cc(O)c4c3=O)[C@H](O)[C@H](O)[C@@H]2O)[C@H](O)[C@H](O)[C@@H]1O | . | . | -1.0%[11.4 µM]
c1nc(NCCN2CCOCC2)c2c3c(sc2n1)CCCCC3 | 7.49* | . | 0.7%
COc1ccc(C(=O)Cn2nnc(-c3ccccc3-n3cnnn3)n2)cc1 | >76.9 | 4.22* | -2.2%
O=C(Cn1cnc2ccccc2c1=O)NCC(=O)N1CCN(c2ccccn2)CC1 | >76.9 | >57 | 1.0%
Cc1ccccc1Nc1ncnc2c1cnn2-c1ccccc1 | . | . | 12.6µM*
Cc1cc(/C=N/n2cnnc2)c(C)n1-c1ccc(OCc2ccccc2F)cc1 | . | . | 2.0%
N#Cc1c(N)n[nH]c1-c1cc2c([nH]1)CCCC2 | . | 6.28* | -5.1%
Cc1cccc(C#Cc2ccccc2)n1 | . | . | 12.6µM*
Cc1cccc(N(C)S(=O)(=O)c2ccc3[nH]cc(C(=O)N4CCOCC4)c(=O)c3c2)c1 | >76.9 | >57 | -1.0%
Cc1ccc2nc(NC(=O)c3cccs3)sc2c1 | >76.9 | 4.21* | 2µM*
COc1ccccc1N1CCN(C[C@@H](C(=O)NC(C)(C)C)c2ccccc2)CC1 | . | . | 2.9%
c1ccc(-c2ccccn2)nc1 | . | . | 3.7%
O=S1(=O)N=C(N2CCOCC2)c2ccccc21 | >76.9 | >57 | -0.7%
COc1ccccc1OCc1ccc(C(=O)NC(C)(C)C)o1 | >76.9 | >57 | 0.8%
CCCCc1ccc(CC(=O)O)cc1 | >76.9 | >57 | 1.3%
O=C(O)/C=C\c1cnc[nH]1 | . | . | 0.4%
CCOc1ccc(-n2c(SCc3ccc(C(=O)OC)o3)nc3c(c2=O)SCC3)cc1 | i | >57 | -0.7%
O=S(=O)(Nc1cccc(-c2cn3ccsc3n2)c1)c1ccc(F)cc1 | . | >57 | -7.4%
Cc1nnc(SCC(=O)Nc2nccs2)s1 | >76.9 | >57 | 3.0%
